According to PubChem BioAssay (Tox21):
Results filed as inconclusive are left out. The source made the active and inactive calls. Unless noted, calls follow the shape of the dose curve; as a rule, active = well fitted curve in the direction sought with a large enough effect in the repeat runs; inconclusive = weak or mixed curves; inactive = no such curve, though single readings can be large; an effect the other way counts as inactive or inconclusive.

Assays:
[1] = qHTS assay to identify small molecule antagonists of the thyroid receptor (TR) signaling pathway - cell viability counter screen (AID 743064); also: nearly all actives have a fitted effect of over 50% in size
Summary of the method: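 In rat pituitary GH3.TRE-Luc reporter cells co-exposed to compound and 1 nM T3 for 23.5 h, cytotoxicity was assessed with CellTiter-Fluor in the same wells, read by fluorescence.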

[2] = qHTS assay to identify small molecule antagonists of the thyroid receptor (TR) signaling pathway (AID 743065); also: nearly all actives have a fitted effect of over 55% in size
Summary of the method: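 Antagonism measured as loss of luciferase signal in GH3 cells stably carrying a TRE-luciferase reporter, co-treated with compound and T3 (1 nM final) for 23.5 h at 37 C. Viability was read in the same well by CellTiter-Fluor.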

[3] = system: thyroid hormone receptor (rat, GH3 cells); test: qHTS assay to identify small molecule agonists of the thyroid receptor (TR) signaling pathway (AID 743066; calls by dose curve)
[4] = biological target: Estrogen receptor (Homo sapiens) (UniProt P03372); test: qHTS assay to identify small molecule antagonists of the estrogen receptor alpha (ER-alpha) signaling pathway (AID 743069; active = well fitted curve in the direction sought with a large enough effect in the signal ratio in the repeat runs, not every such curve was filed as active; the % refers to the signal ratio)
Sequence of Estrogen receptor (Homo sapiens) (P03372 whole entry, looked up): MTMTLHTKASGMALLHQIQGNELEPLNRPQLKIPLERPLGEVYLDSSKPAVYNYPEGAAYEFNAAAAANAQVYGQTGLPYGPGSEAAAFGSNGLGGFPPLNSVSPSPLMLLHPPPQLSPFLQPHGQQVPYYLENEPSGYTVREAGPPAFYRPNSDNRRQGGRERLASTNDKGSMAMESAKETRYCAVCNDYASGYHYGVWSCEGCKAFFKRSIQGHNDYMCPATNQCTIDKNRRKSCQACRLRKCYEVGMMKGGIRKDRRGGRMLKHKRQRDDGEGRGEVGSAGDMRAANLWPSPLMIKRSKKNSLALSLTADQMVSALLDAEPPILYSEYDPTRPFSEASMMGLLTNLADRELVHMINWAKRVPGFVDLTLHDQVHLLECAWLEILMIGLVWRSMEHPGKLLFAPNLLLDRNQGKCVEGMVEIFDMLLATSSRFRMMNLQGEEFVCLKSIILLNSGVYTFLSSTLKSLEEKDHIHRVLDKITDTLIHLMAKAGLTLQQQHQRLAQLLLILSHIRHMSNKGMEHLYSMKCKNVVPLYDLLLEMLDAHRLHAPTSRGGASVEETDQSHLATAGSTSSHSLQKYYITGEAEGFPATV
Summary of the method: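 Antagonist mode: compounds in DMSO were co-added with 17beta-estradiol to ER-alpha-bla HEK293 cells (2% charcoal-stripped serum) and left 18 h at 37C. Reporter inhibition was measured as FRET fluorescence after 2 h LiveBLAzer substrate at room temperature.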

[5] = qHTS assay to identify small molecule antagonists of the estrogen receptor alpha (ER-alpha) signaling pathway - cell viability counter screen (AID 743074; calls by dose curve;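 also: HEK293 cells carrying ER-alpha-UAS-bla reporter stimulated with 17beta-estradiol; nearly all actives have a fitted effect of over 45% in size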)
[6] = biological target: Estrogen receptor (Homo sapiens) (UniProt P03372); test: qHTS assay to identify small molecule agonists of the estrogen receptor alpha (ER-alpha) signaling pathway (AID 743075; calls by dose curve;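 also: HEK293 GripTite cells with ER-alpha and UAS-driven beta-lactamase reporter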)
[7] = biological target: Estrogen receptor (Homo sapiens) (UniProt P03372); test: qHTS assay to identify small molecule agonists of the estrogen receptor alpha (ER-alpha) signaling pathway using the BG1 cell line (AID 743079); conditions: BG1Luc4E2 cells, ERE-luciferase agonist, 22 h; also: nearly all actives have a fitted effect of over 20% in size
[8] = qHTS assay to identify small molecule antagonists of the estrogen receptor alpha (ER-alpha) signaling pathway using the BG1 cell line (AID 743080; calls by dose curve;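 also: BG1 cells stimulated with 17beta-estradiol alongside compound; nearly all actives have a fitted effect of over 25% in size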)
Summary of the method: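 After 5 days in phenol-red-free 10% charcoal-stripped FBS medium, BG1-Luc-4E2 cells were seeded, left 24 h at 37 C, co-treated with compounds and 17beta-estradiol for 21.5 h, then assayed for viability and luciferase.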

[9] = qHTS assay to identify small molecule antagonists of the estrogen receptor alpha (ER-alpha) signaling pathway using the BG1 cell line - cell viability counter screen (AID 743081);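 also: compound given together with 17beta-estradiol as the ER stimulus; nearly all actives have a fitted effect of over 45% in size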
Aromatase (Homo sapiens) = Aromatase (Homo sapiens) (UniProt P11511); test: qHTS assay to identify aromatase inhibitors (AID 743083); also: nearly all actives have a fitted effect of over 55% in size
Sequence of Aromatase (Homo sapiens) (P11511 whole entry, looked up): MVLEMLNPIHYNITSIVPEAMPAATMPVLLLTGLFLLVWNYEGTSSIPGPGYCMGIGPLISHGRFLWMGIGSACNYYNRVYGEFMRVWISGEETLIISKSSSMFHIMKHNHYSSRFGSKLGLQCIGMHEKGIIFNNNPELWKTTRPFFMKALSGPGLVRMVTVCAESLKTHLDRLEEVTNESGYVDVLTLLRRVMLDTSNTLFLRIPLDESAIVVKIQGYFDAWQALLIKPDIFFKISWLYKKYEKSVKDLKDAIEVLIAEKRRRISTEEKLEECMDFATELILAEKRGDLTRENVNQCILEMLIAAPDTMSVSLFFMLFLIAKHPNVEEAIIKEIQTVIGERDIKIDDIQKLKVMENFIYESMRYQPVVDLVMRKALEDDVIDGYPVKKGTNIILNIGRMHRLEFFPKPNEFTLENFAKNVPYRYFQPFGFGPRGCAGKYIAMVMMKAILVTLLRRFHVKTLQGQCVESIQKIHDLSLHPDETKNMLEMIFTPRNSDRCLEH
% is scaled to controls: 0 for no effect and ±100 for the full control effect.

O=P(O)(Oc1ccccc1)Oc1ccccc1
inactive: Potency [1] | Potency [2] | Potency [3] | Potency [4] | outcome [5] | Potency [6] | activation ([7]; at 70.3 µM (top of the series)) 1.22% | Potency [8] | Potency [9] | Potency (Aromatase (Homo sapiens))

ClC(Cl)C(Cl)Cl
inactive: Potency [1] | Potency [2] | Potency [3] | Potency [4] | outcome [5] | Potency [6] | activation ([7]; at 95 µM (top of the series)) -0.198% | Potency [8] | Potency [9] | Potency (Aromatase (Homo sapiens))

N#CCBr
inactive: Potency [1] | Potency [2] | Potency [3] | Potency [4] | outcome [5] | Potency [6] | activation ([7]; at 95 µM (top of the series)) 0.199% | Potency [8] | Potency [9] | Potency (Aromatase (Homo sapiens))

N#Cc1ccncc1
inactive: Potency [1] | Potency [2] | Potency [3] | Potency [4] | outcome [5] | Potency [6] | activation ([7]; at 95 µM (top of the series)) 1.2% | Potency [8] | Potency [9] | Potency (Aromatase (Homo sapiens))

BrCCCCCCBr
inactive: Potency [1] | Potency [2] | Potency [3] | Potency [4] | outcome [5] | Potency [6] | activation ([7]; at 70.3 µM (top of the series)) -3.68% | Potency [8] | Potency [9] | Potency (Aromatase (Homo sapiens))

C[N+](=O)[O-]
inactive: Potency [1] | Potency [2] | Potency [3] | Potency [4] | outcome [5] | Potency [6] | activation ([7]; at 70.3 µM (top of the series)) 0.916% | Potency [8] | Potency [9] | Potency (Aromatase (Homo sapiens))

OCCBr
inactive: Potency [1] | Potency [2] | Potency [3] | Potency [4] | outcome [5] | Potency [6] | activation ([7]; at 70.3 µM (top of the series)) 6.61% | Potency [8] | Potency [9] | Potency (Aromatase (Homo sapiens))

CC(C)CP(=S)(S)CC(C)C
inactive: Potency [1] | Potency [2] | Potency [3] | Potency [4] | outcome [5] | Potency [6] | activation ([7]; at 70.3 µM (top of the series)) -12.9% | Potency [8] | Potency [9] | Potency (Aromatase (Homo sapiens))

NC(=O)O
inactive: Potency [1] | Potency [2] | Potency [3] | Potency [4] | outcome [5] | Potency [6] | activation ([7]; at 70.3 µM (top of the series)) -5.63% | Potency [8] | Potency [9] | Potency (Aromatase (Homo sapiens))

c1cc2c(c(N3CCNCC3)c1)OCCO2
inactive: Potency [1] | Potency [2] | Potency [3] | Potency [4] | outcome [5] | Potency [6] | activation ([7]; at 70.3 µM (top of the series)) 9.1% | Potency [8] | Potency [9] | Potency (Aromatase (Homo sapiens))

CCC(=O)c1ccccc1
inactive: Potency [1] | Potency [2] | Potency [3] | Potency [4] | outcome [5] | Potency [6] | activation ([7]; at 70.3 µM (top of the series)) -1.07% | Potency [8] | Potency [9] | Potency (Aromatase (Homo sapiens))

CS(=O)(=O)c1cc(C(F)(F)F)ccc1C(=O)c1cnoc1C1CC1
inactive: Potency [1] | Potency [2] | Potency [3] | Potency [4] | outcome [5] | Potency [6] | activation ([7]; at 70.3 µM (top of the series)) 0.699% | Potency [8] | Potency [9] | Potency (Aromatase (Homo sapiens))

Cc1ncc(CNC(=O)N(CCCl)N=O)c(N)n1
inactive: Potency [1] | Potency [2] | Potency [3] | Potency [4] | outcome [5] | Potency [6] | activation ([7]; at 70.3 µM (top of the series)) 12.7% | Potency [8] | Potency [9] | Potency (Aromatase (Homo sapiens))

ClC(Br)Br
inactive: Potency [1] | Potency [2] | Potency [3] | Potency [4] | outcome [5] | Potency [6] | activation ([7]; at 70.3 µM (top of the series)) 1.01% | Potency [8] | Potency [9] | Potency (Aromatase (Homo sapiens))

CCOc1nc(C(Cl)(Cl)Cl)ns1
inactive: Potency [1] | Potency [2] | Potency [3] | Potency [4] | outcome [5] | Potency [6] | activation ([7]; at 70.3 µM (top of the series)) 4.23% | Potency [8] | Potency [9] | Potency (Aromatase (Homo sapiens))

CCCCN(CCCCO)N=O
inactive: Potency [1] | Potency [2] | Potency [3] | Potency [4] | outcome [5] | Potency [6] | activation ([7]; at 70.3 µM (top of the series)) -3.24% | Potency [8] | Potency [9] | Potency (Aromatase (Homo sapiens))

Nc1cnn(-c2ccccc2)c(=O)c1Cl
inactive: Potency [1] | Potency [2] | Potency [3] | Potency [4] | outcome [5] | Potency [6] | activation ([7]; at 70.3 µM (top of the series)) 6.72% | Potency [8] | Potency [9] | Potency (Aromatase (Homo sapiens))

COc1cc(OC)nc(NC(=O)NS(=O)(=O)c2ncccc2C(=O)N(C)C)n1
inactive: Potency [1] | Potency [2] | Potency [3] | Potency [4] | outcome [5] | Potency [6] | activation ([7]; at 70.3 µM (top of the series)) 9.83% | Potency [8] | Potency [9] | Potency (Aromatase (Homo sapiens))

Cc1nc(N)nc(N)n1
inactive: Potency [1] | Potency [2] | Potency [3] | Potency [4] | outcome [5] | Potency [6] | activation ([7]; at 95 µM (top of the series)) 2.81% | Potency [8] | Potency [9] | Potency (Aromatase (Homo sapiens))

C[N+](C)=CCl
inactive: Potency [1] | Potency [2] | Potency [3] | Potency [4] | outcome [5] | Potency [6] | activation ([7]; at 70.3 µM (top of the series)) 20.5% | Potency [8] | Potency [9] | Potency (Aromatase (Homo sapiens))

[Cl][Sn]([Cl])([Cl])[Cl]
inactive: Potency [1] | Potency [2] | Potency [3] | Potency [4] | outcome [5] | Potency [6] | activation ([7]; at 95 µM (top of the series)) -3.53% | Potency [8] | Potency [9] | Potency (Aromatase (Homo sapiens))

CC(=O)C(Cl)Cl
inactive: Potency [1] | Potency [2] | Potency [3] | Potency [4] | outcome [5] | Potency [6] | activation ([7]; at 95 µM (top of the series)) 0.96% | Potency [8] | Potency [9] | Potency (Aromatase (Homo sapiens))

C#CCN1C(=O)COc2cc(F)c(N3C(=O)C4=C(CCCC4)C3=O)cc21
inactive: Potency [1] | Potency [2] | Potency [3] | Potency [4] | outcome [5] | Potency [6] | activation ([7]; at 70.3 µM (top of the series)) -23.7% | Potency [8] | Potency [9] | Potency (Aromatase (Homo sapiens))
